# A number with no mark means an inactive call. For some assays here: Measured potencies and affinities stand elsewhere. Activity calls are given as the source filed them. Unless noted, no rule for the calls is given here.
# Assays:
# [1] = antimalarial activity against Dd2 strain (AID 2302;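 active = growth inhibition above 50% at the single 2 µM test dose, taken to imply half-maximal potency below 2 µM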;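 also: 0% = DMSO untreated growth and 100% = chloroquine plus artemisinin killed control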); settings: P. falciparum Dd2 in RBCs, LDH growth readout, 72 h; at 2 µM; active compounds read high
# [2] = human hepatoma cell viability loss – ATP luminescence, cytotoxicity control for P. falciparum antimalarial project, primary screen (AID 2303;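 active = inhibition above 50%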;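 also: 0% = DMSO wells and 100% = digitonin-killed cells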); settings: HepG2 viability, 24-48 h, at 10 µM, active compounds read high
# [3] = molecular target: L-lactate dehydrogenase (Plasmodium falciparum (isolate CDC / Honduras)) (UniProt Q27743); assay: PfLDH activity inhibition – cell lysate, 3D7 strain, counter-screen for P. falciparum growth inhibition project (AID 2304);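 also: 0% = vehicle and 100% = reference inhibitor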; settings: P. falciparum 3D7 crude extract, LDH APAD/NBT absorbance; at 2 µM; active compounds read high
# L-lactate dehydrogenase (Plasmodium falciparum (isolate CDC / Honduras)), sequence (Q27743 whole entry, looked up): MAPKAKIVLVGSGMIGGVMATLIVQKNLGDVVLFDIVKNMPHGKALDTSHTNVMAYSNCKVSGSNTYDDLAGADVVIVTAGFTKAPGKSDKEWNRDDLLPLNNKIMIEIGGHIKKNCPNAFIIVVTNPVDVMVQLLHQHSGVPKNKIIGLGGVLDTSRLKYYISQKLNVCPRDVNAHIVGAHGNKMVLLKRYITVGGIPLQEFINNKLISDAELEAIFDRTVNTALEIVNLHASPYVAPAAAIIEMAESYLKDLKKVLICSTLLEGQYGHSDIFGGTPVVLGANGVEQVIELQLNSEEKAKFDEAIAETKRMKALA
# [4] = inhibition of 3D7 malaria parasite growth – strain 3D7 (AID 2306);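 also: 0% = DMSO wells and 100% = chloroquine plus artemisinin control wells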; settings: P. falciparum 3D7 erythrocytic growth, LDH absorbance, 72 h; at 2 µM; active compounds read high
# [5] = molecular target: Calcium-dependent protein kinase 1 (Plasmodium falciparum (isolate 3D7)) (UniProt P62344); assay: PfCDPK1 kinase inhibitors, biochemical, TCAMS library (AID 1159585; cut-off not given, nearly all actives have IC50 up to about 0.98 µM;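 also: inhibitors leave more ATP so luminescence rises with inhibition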); settings: recombinant PfCDPK1, Kinase-Glo ATP depletion luminescence
# Calcium-dependent protein kinase 1 (Plasmodium falciparum (isolate 3D7)), sequence (P62344 whole entry, looked up): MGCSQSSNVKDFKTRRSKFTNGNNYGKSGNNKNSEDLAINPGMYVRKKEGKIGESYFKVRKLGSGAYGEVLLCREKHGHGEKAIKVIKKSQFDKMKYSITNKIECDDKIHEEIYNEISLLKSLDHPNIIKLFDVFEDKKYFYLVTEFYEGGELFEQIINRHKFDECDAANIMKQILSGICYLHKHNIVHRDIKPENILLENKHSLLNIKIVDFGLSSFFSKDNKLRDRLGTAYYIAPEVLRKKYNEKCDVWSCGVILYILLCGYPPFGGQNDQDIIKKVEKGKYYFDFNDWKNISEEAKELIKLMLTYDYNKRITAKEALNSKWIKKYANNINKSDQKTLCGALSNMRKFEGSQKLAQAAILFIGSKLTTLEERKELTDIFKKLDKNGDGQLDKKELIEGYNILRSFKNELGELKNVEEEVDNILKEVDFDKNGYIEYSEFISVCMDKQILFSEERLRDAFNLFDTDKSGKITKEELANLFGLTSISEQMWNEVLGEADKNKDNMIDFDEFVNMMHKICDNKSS
# [6] = molecular target: Plasmodium falciparum protein kinase 6 (PK6, PF3D7_1337100) (UniProt Q8IDW1); assay: PfPK6 kinase inhibitors, biochemical, TCAMS library (AID 1159586); settings: recombinant PfPK6, Kinase-Glo ATP depletion luminescence
# Plasmodium falciparum protein kinase 6 (PK6, PF3D7_1337100), sequence (Q8IDW1 1-305): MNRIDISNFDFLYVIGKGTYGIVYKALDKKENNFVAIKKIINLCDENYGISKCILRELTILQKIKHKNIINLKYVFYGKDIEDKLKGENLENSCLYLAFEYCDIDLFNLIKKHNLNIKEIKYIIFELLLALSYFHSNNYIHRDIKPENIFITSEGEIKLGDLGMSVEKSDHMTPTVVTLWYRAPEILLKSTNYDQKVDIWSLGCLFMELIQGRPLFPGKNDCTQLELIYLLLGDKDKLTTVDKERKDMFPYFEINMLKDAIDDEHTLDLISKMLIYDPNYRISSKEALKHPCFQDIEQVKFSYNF
# [7] = molecular target: Protein kinase 7 (PK7), Plasmodium falciparum 3D7 (PF3D7_0213400) (UniProt Q7YTF7); assay: inhibition of Plasmodium PK7 catalytic activity – biochemical, TCAMS antimalarial set, Kinase-Glo luminescence (AID 1159587); settings: recombinant PfPK7, Kinase-Glo ATP depletion luminescence
# Protein kinase 7 (PK7), Plasmodium falciparum 3D7 (PF3D7_0213400), sequence (Q7YTF7 1-343): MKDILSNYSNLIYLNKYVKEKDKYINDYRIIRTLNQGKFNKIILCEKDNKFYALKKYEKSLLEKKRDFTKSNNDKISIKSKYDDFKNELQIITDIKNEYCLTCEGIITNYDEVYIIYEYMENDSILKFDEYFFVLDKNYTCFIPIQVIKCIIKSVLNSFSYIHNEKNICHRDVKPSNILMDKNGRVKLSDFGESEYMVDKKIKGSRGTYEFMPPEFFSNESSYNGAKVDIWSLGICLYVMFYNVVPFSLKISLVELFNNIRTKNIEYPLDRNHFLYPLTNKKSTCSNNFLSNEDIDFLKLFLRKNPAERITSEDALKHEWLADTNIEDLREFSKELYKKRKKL
# [8] = molecular target: Calcium-dependent protein kinase 4 (Plasmodium falciparum (isolate 3D7)) (UniProt Q8IBS5); assay: PfCDPK4 kinase inhibitors, biochemical, TCAMS library (AID 1159588; cut-off not given, nearly all actives have IC50 up to about 0.91 µM); settings: recombinant PfCDPK4, Kinase-Glo ATP depletion luminescence
# Calcium-dependent protein kinase 4 (Plasmodium falciparum (isolate 3D7)), sequence (Q8IBS5 whole entry, looked up): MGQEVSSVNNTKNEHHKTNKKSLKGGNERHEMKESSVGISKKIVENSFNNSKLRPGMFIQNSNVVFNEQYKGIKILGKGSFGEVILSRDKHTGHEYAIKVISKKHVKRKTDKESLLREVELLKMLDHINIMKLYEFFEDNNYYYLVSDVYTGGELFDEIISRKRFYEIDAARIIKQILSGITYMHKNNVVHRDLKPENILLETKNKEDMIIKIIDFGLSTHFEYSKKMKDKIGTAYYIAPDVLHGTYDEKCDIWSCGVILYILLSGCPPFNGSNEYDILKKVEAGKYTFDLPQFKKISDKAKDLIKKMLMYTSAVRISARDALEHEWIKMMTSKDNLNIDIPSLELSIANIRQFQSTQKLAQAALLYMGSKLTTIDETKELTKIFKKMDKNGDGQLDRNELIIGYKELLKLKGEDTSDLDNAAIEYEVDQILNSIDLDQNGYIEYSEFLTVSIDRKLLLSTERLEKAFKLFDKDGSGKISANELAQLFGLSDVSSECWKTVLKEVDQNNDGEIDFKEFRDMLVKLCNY
Compound,growth inhibition [1],inhibition [2],inhibition [3],growth inhibition [4],outcome [5],outcome [6],outcome [7],outcome [8]
CCCCCn1c(Sc2ccc(C#N)c([N+](=O)[O-])c2)nnc1-c1cc(OC)cc(OC)c1,24%,17%,1%,93% (active),inactive,inactive,inactive,inactive
COc1ccc(NC(=O)NCC2CCCN(CCCCCNC(=O)/C=C/c3ccc(Cl)c(Cl)c3)C2)c(OC)c1 (stereo not given),-2%,8%,-6%,95% (active),inactive,inactive,inactive,inactive
c1ccc(CCNc2ccnc(Nc3ccc4cn[nH]c4c3)n2)cc1,100% (active),54% (active),-3%,101% (active),inactive,inactive,inactive,inactive
CN1CCN(CCCN(Cc2csc(-c3ccc(CNCc4ccccc4)cc3)n2)C(=O)Nc2cccc(Cl)c2)CC1,67% (active),32%,-5%,102% (active),inactive,inactive,inactive,inactive
O=C(CCCC(=O)Nc1ccc(C2=NCCN2)cc1)Nc1ccc(C2=NCCN2)cc1,81% (active),3%,2%,91% (active),inactive,inactive,inactive,inactive
Cc1cc(NC(=O)Nc2ccc3sccc3c2)c2ccccc2n1,57% (active),41%,0%,99% (active),inactive,inactive,inactive,inactive
Cc1cc(C)c2[nH]cc(C(=O)O)c(=O)c2c1,60% (active),-1%,-6%,93% (active),inactive,inactive,inactive,inactive
CCNc1c2ccc(Cl)cc2nc2ccc(OC)cc12,100% (active),16%,0%,99% (active),inactive,inactive,inactive,inactive
Cc1sc2ncnc(Sc3nnc(N)s3)c2c1C,100% (active),9%,-1%,101% (active),inactive,inactive,inactive,inactive
COc1cc(Cc2cnc(N)nc2N)c2c(c1OC)OC(C)(C)C=C2,2%,7%,-3%,93% (active),inactive,inactive,inactive,inactive
CO/C(=C\C=C\c1cc2cc(Cl)c(Cl)cc2[nH]1)C(=O)NCCN1CCCCC1,86% (active),16%,1%,81% (active),inactive,inactive,inactive,inactive
O=C(N[C@@H](Cc1ccccc1)[C@H](O)CNCCC(F)(F)F)c1cccc(CCC2CC2)c1,13%,-4%,5%,87% (active),inactive,inactive,inactive,inactive
O=C(c1cc2c(s1)-c1cccc(Cl)c1SC2)N1CCN(c2ccncc2)CC1,36%,45%,1%,94% (active),inactive,inactive,inactive,inactive
FC(F)(F)COc1ccc(CNCCCCCCNCc2ccc(OCC(F)(F)F)c3ccccc23)c2ccccc12,93% (active),99% (active),3%,102% (active),inactive,inactive,inactive,inactive
CCOc1cc(C(=O)NC2CCN(Cc3ccccc3)CC2)ccc1-c1nc2cc(Cl)c(Cl)cc2[nH]1,99% (active),24%,2%,101% (active),inactive,inactive,inactive,inactive
COc1ccc(Cl)cc1NC(=O)Nc1ccc2c(c1)CCN(C1CCC1)CC2,19%,38%,-2%,98% (active),inactive,inactive,inactive,inactive
COc1cc2nc(Nc3ccc(Oc4ccccc4)cc3)nc(Nc3ccc(Oc4ccccc4)cc3)c2cc1OC,45%,5%,6%,95% (active),inactive,inactive,inactive,inactive
Cc1nc(N)nc(N)c1-c1cc(Cl)c(N)c(Cl)c1,2%,62% (active),6%,94% (active),inactive,inactive,inactive,inactive
CN1CCN(CC(=O)Nc2cccc(-c3cccc(-c4nc5ccccc5[nH]4)c3)c2)CC1,27%,11%,3%,90% (active),inactive,inactive,inactive,inactive
O=C(Nc1ccc(Oc2cccnc2)cc1)C1CCN(Cc2cc(Cl)ccc2O)CC1,1%,37%,-2%,83% (active),inactive,inactive,inactive,inactive

Compound,growth inhibition [1],inhibition [2],inhibition [3],growth inhibition [4],outcome [5],outcome [6],outcome [7],outcome [8]
O=C(NCCCCN1CCC(c2ccc3c(c2OCCN2CCCC2)CCCC3)CC1)c1ccc(-c2ccc(C(F)(F)F)cc2)cc1,81% (active),25%,-6%,100% (active),inactive,inactive,inactive,inactive
O=C(Nc1ccc2c(c1)CCN2C1CCN(Cc2ccc(O)cc2)C1)c1ccco1 (stereo not given),63% (active),0%,-2%,97% (active),inactive,inactive,inactive,inactive
CCc1c(C(=O)NC2CCC(N3CCC(c4ccccc4C)CC3)CC2)[nH]c2ccc(OC)cc12 (stereo not given),100% (active),78% (active),-1%,101% (active),inactive,inactive,inactive,inactive
Cc1cc(NC(=O)NCCN2CCC(NC(=O)c3cccc(Br)c3)C2)c2ccccc2n1 (stereo not given),60% (active),-2%,-1%,100% (active),inactive,inactive,inactive,inactive
COc1ccc(NC(=O)Nc2ccc(-c3cccc(-c4nc5c(C)cccc5[nH]4)c3)cc2)cc1,75% (active),33%,4%,101% (active),inactive,inactive,inactive,inactive
c1ccc2c(NCCCCCCCCCNc3ccnc4ccccc34)ccnc2c1,100% (active),57% (active),-3%,101% (active),inactive,inactive,inactive,inactive
COc1ccc2nccc([C@@H](O)CN3CCC(NCCOc4cc(C(F)(F)F)ccc4F)CC3)c2c1,83% (active),13%,2%,100% (active),inactive,inactive,inactive,inactive
CCOCn1c(-c2ccccc2)cc2c3c(N)nc(N)nc3ccc21,66% (active),62% (active),-4%,91% (active),inactive,inactive,inactive,inactive
Cn1nc(-c2cccc(CN[C@@H]3CCc4ccc(O)cc43)c2)c2cnc(NCCCN3CCCC3)nc21,-2%,9%,-3%,101% (active),inactive,inactive,inactive,inactive
COc1cc2c(cc1O)[C@@H]1[C@H](O)[C@@H](O)C=C3CCN(C2)[C@H]31,31%,18%,3%,90% (active),inactive,inactive,inactive,inactive
Cc1nc(C)c(CC(=O)Nc2cccc(-c3cccc(-c4nc5ccc(C(F)(F)F)cc5[nH]4)c3)c2)s1,30%,49%,-4%,95% (active),inactive,inactive,inactive,inactive
Cn1nc(-c2ccc(NC(=O)Nc3cc(C(F)(F)F)ccc3F)cc2)c2cnc(NCCc3cnc[nH]3)nc21,56% (active),15%,-3%,99% (active),inactive,inactive,inactive,inactive
Cc1cc(CNC(c2ccccc2)C2CCC2)cc(C)c1O (stereo not given),48%,78% (active),-2%,94% (active),inactive,inactive,inactive,inactive
CC(=O)c1ccc(NC(=O)Nc2ccc3nccc(N4CCN(C)CC4)c3c2)cc1,93% (active),2%,-1%,101% (active),inactive,inactive,inactive,inactive
O=C(Nc1ccc(I)cc1)Nc1ccc(Cn2ncc(N3CCCNCC3)c(Cl)c2=O)cc1,30%,35%,0%,86% (active),inactive,inactive,inactive,inactive
CN(C)CCNC(=O)[C@H](CC1CCCCC1)NC(=O)c1ccc(O)c(-c2ccc(Cl)c(Cl)c2)c1,97% (active),0%,-4%,98% (active),inactive,inactive,inactive,inactive
Cc1cc2nc(-c3ccc(C(=O)NCc4cccc(F)c4)cc3)[nH]c2cc1C,6%,-5%,-5%,91% (active),inactive,inactive,inactive,inactive
CCN1CCN(c2cc(C)c3cc(NC(=O)c4ccc(Br)o4)ccc3n2)CC1,13%,-8%,-7%,98% (active),inactive,inactive,inactive,inactive
O=C(Nc1ccc(Cl)cc1)c1ccc(CN2CCCN(Cc3ccsc3)CC2)cc1,1%,48%,4%,88% (active),inactive,inactive,inactive,inactive
Ic1cc(CNC2CCCCC2)ccc1OCc1cccc(COc2ccc(CNC3CCCCC3)cc2I)c1,34%,-1%,-4%,93% (active),inactive,inactive,inactive,inactive

# — PubChem BioAssay
